{
  "source": "PubChem BioAssay (NCI)",
  "note": "Compounds without any hit were thinned out: in the full panel of roughly 79,000, 15% have a hit. A number with no mark means an inactive call. Calls of active or inactive are those of the source. Rule as the data show it: active = growth inhibition above about 70%; inactive = the rest.",
  "data": [
    {"assay": "NCI Yeast Anticancer Drug Screen. Data for the mec2-1 strain (AID 157)", "conditions": "S. cerevisiae mec2-1 strain, at 50.0 µM (retest, dose inferred, filed as 5.0), active compounds read high", "procedure,_shortened": "(§1)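 Each compound was tested on mec2-1 yeast, a strain altered in DNA damage repair or cell cycle control. Growth inhibition is reported relative to vehicle.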", "values": [
      {"smiles": "CC(=O)OCC1OC(n2c(O)c(N=NC(N)=S)c3ccc([N+](=O)[O-])cc32)C(OC(C)=O)C1OC(C)=O", "note": "(stereo unspecified)", "growth inhibition": "47%"},
      {"smiles": "CC1(c2cccs2)C(C#N)(C#N)C1(C#N)C#N", "growth inhibition": "44%"},
      {"smiles": "O=C1C=CC(=O)N1C12CC3CC(CC(C3)C1)C2", "growth inhibition": "99% (active)"},
      {"smiles": "C(=C/c1cnnc2ccccc12)/c1ccccn1", "growth inhibition": "43%"},
      {"smiles": "COc1ccc2c(c1)C1(C)CCCC(C)(C(=O)O)C1CC2", "note": "(stereo unspecified)", "growth inhibition": "99% (active)"},
      {"smiles": "CCN(CC)c1ccc(N=Nc2ccc(Br)cn2)c(O)c1", "growth inhibition": "84% (active)"},
      {"smiles": "O=[N+]([O-])c1cc(NC(=S)SCc2ccccc2)ccc1Cl", "growth inhibition": "99% (active)"},
      {"smiles": "C(=C/c1ccnc2ccccc12)/c1cccs1", "growth inhibition": "93% (active)"},
      {"smiles": "O=P1(O)c2ccccc2CS(=O)(=O)Cc2ccccc21", "growth inhibition": "24%"},
      {"smiles": "CN1C(Cl)=NS(=O)(=O)c2ccccc21", "growth inhibition": "19%"},
      {"smiles": "O=C1C=CC(=O)N1c1ccc(Cl)cc1", "growth inhibition": "99% (active)"},
      {"smiles": "CC(C)CC(C(=O)SCC(C)N1CCCC1)c1ccccc1", "note": "(stereo unspecified)", "growth inhibition": "33%"},
      {"smiles": "CC(C)OC(=O)c1ccc(CCC2=CC(=O)C=CC2=O)cc1", "growth inhibition": "99% (active)"},
      {"smiles": "Cc1ccnc2[nH]c3ccccc3c(=O)c12", "growth inhibition": "98% (active)"},
      {"smiles": "COc1cc(/C=C/C(=O)c2ccc(O)c(OC)c2)ccc1O", "growth inhibition": "29%"},
      {"smiles": "CC12C=CC(=O)C=C1CCC1C3CCC(O)(C(=O)CO)C3(C)CC(O)C12F", "note": "(stereo unspecified)", "growth inhibition": "65%"},
      {"smiles": "O=Cc1ccc2c(c1)CC1(C2)Cc2ccc3c(c2C1)CCC3", "note": "(stereo unspecified)", "growth inhibition": "78% (active)"},
      {"smiles": "C[N+](C)(C)CC(=O)N/N=C(\\C(=O)NC1=C(Cl)C(=O)c2ccccc2C1=O)C(C#N)c1nc(-c2ccc([N+](=O)[O-])cc2)cs1", "note": "(stereo unspecified)", "growth inhibition": "97% (active)"},
      {"smiles": "NC(=O)CC1CCC(c2ccccc2)CC1", "note": "(stereo unspecified)", "growth inhibition": "-23%"},
      {"smiles": "O=C(CC(C[N+](=O)[O-])c1ccc2c(c1)OCO2)c1ccccc1", "note": "(stereo unspecified)", "growth inhibition": "17%"},
      {"smiles": "CC(=O)OCCCCCCCCCCCCCCO", "growth inhibition": "99% (active)"},
      {"smiles": "CCOC(=O)c1sc(N/N=C2\\NC(=O)/C(=C/c3ccc([N+](=O)[O-])cc3)S2)nc1C", "growth inhibition": "90% (active)"},
      {"smiles": "O=C1OC(c2ccc3c(c2)OCO3)Sc2ccccc21", "note": "(stereo unspecified)", "growth inhibition": "-9%"}
    ]},
    {"assay": "NCI Yeast Anticancer Drug Screen. Data for the mec2-1 strain (AID 157)", "conditions": "S. cerevisiae mec2-1 strain, at 50.0 µM, active compounds read high", "procedure,_shortened": "as §1", "values": [
      {"smiles": "Oc1ccc2oc3ccccc3c2c1", "growth inhibition": "76% (active)"},
      {"smiles": "O=C(O)Cc1cc(I)c(Oc2ccc(O)c(I)c2)c(I)c1", "growth inhibition": "92.2% (active)"},
      {"smiles": "O=C(O)/C(=C\\c1ccc(Cl)cc1)c1ccc(C(F)(F)F)cc1[N+](=O)[O-]", "growth inhibition": "97.5% (active)"},
      {"smiles": "Fc1ccc(NC(=S)SCc2ccccc2)cc1", "growth inhibition": "53.6%"},
      {"smiles": "CN(C)c1ccccc1CC(c1c[nH]c2ccccc12)c1c[nH]c2ccccc12", "growth inhibition": "89.5% (active)"},
      {"smiles": "O=C(c1ccccc1)N1CCN(c2cccc(Cl)c2)CC1", "growth inhibition": "0.45%"},
      {"smiles": "[C-]#[N+]C(C)(c1ccccc1)c1ccccc1", "growth inhibition": "93.2% (active)"},
      {"smiles": "Nc1ccccc1[S][Sn]([c]1ccccc1)([c]1ccccc1)[c]1ccccc1", "growth inhibition": "98.5% (active)"},
      {"smiles": "O=C1C(Cl)=C(Cl)C(=O)c2cc(Cl)c(Cl)cc21", "growth inhibition": "84% (active)"},
      {"smiles": "CCCCCCCNC1CCCc2cc(OC)ccc21", "note": "(stereo unspecified)", "growth inhibition": "70.5% (active)"},
      {"smiles": "NCCc1ccc2oc3cc(=O)c4ccccc4c-3nc2c1", "growth inhibition": "24.7%"},
      {"smiles": "C/C=C/c1cc2c(cc1O)CC[C@@H]1[C@@H]2CC[C@]2(C)[C@@H](O)CC[C@@H]12", "growth inhibition": "92% (active)"},
      {"smiles": "c1ccc(SSc2ccccn2)nc1", "growth inhibition": "99.7% (active)"},
      {"smiles": "COC1=C2C[C@@H](C)C[C@@H](OC)[C@@H](O)[C@H](C)/C=C(\\C)[C@@H](OC(N)=O)[C@H](OC)/C=C\\C=C(/C)C(=O)NC(=CC1=O)C2=O", "growth inhibition": "89.7% (active)"},
      {"smiles": "NCc1ccccc1-c1c2nc(c(-c3ccccc3CN)c3ccc([nH]3)c(-c3ccccc3CN)c3nc(c(-c4ccccc4CN)c4ccc1[nH]4)C=C3)C=C2", "growth inhibition": "83% (active)"},
      {"smiles": "Cc1cc(C)n2nc(N)c(C#N)c2c1C#N", "growth inhibition": "7.85%"},
      {"smiles": "CC(=O)OCC1OC(n2c(O)c(N=NC(N)=S)c3ccc([N+](=O)[O-])cc32)C(OC(C)=O)C1OC(C)=O", "note": "(stereo unspecified)", "growth inhibition": "34.6%"},
      {"smiles": "CC1(c2cccs2)C(C#N)(C#N)C1(C#N)C#N", "growth inhibition": "95.8% (active)"},
      {"smiles": "O=C1C=CC(=O)N1C12CC3CC(CC(C3)C1)C2", "growth inhibition": "93.4% (active)"},
      {"smiles": "C(=C/c1cnnc2ccccc12)/c1ccccn1", "growth inhibition": "6.2%"},
      {"smiles": "COc1ccc2c(c1)C1(C)CCCC(C)(C(=O)O)C1CC2", "note": "(stereo unspecified)", "growth inhibition": "99.5% (active)"},
      {"smiles": "CCN(CC)c1ccc(N=Nc2ccc(Br)cn2)c(O)c1", "growth inhibition": "95.5% (active)"},
      {"smiles": "O=[N+]([O-])c1cc(NC(=S)SCc2ccccc2)ccc1Cl", "growth inhibition": "99.3% (active)"}
    ]}
  ]
}
